The values below come from ChEMBL document CHEMBL2218924, “A broad activity screen in support of a chemogenomic map for kinase signalling research and drug discovery” (Biochem J, 2013).

Assay [1] has as its target RAC-alpha serine/threonine-protein kinase (Homo sapiens) (UniProt P31749). The note with it: at 1 µM.
Assay [2] has the same target. Particulars: at 10 µM.
The target in assay [3] is T1, Activin receptor type-1B (Homo sapiens) (UniProt P36896).
T1 sequence (whole entry): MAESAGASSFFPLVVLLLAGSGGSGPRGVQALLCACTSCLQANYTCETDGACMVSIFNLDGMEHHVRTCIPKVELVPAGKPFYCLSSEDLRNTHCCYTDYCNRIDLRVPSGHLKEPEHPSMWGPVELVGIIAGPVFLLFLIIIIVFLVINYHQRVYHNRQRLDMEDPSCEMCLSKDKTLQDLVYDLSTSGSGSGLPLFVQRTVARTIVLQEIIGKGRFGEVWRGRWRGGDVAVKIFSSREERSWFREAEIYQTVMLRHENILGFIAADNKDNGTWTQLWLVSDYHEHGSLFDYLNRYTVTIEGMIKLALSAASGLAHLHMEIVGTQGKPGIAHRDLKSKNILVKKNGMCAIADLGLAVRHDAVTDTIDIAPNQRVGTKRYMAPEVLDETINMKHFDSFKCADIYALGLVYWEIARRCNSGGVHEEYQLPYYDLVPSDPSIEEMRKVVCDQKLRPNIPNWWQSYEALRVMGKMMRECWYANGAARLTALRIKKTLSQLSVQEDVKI
Particulars: at 10 µM.

For assay [4], the target named is T2, AMP-activated protein kinase (AMPK) alpha-1/beta-1/gamma-1 (Homo sapiens) (UniProt P54619+Q9Y478+Q13131). The note with it: at 1 µM.
In assay [5] the target is T2, AMP-activated protein kinase (AMPK) alpha-1/beta-1/gamma-1 (Homo sapiens). The note with it: at 10 µM.
The target of assay [6] is T3, NUAK family SNF1-like kinase 1 (Homo sapiens) (UniProt O60285).
T3 sequence (whole entry): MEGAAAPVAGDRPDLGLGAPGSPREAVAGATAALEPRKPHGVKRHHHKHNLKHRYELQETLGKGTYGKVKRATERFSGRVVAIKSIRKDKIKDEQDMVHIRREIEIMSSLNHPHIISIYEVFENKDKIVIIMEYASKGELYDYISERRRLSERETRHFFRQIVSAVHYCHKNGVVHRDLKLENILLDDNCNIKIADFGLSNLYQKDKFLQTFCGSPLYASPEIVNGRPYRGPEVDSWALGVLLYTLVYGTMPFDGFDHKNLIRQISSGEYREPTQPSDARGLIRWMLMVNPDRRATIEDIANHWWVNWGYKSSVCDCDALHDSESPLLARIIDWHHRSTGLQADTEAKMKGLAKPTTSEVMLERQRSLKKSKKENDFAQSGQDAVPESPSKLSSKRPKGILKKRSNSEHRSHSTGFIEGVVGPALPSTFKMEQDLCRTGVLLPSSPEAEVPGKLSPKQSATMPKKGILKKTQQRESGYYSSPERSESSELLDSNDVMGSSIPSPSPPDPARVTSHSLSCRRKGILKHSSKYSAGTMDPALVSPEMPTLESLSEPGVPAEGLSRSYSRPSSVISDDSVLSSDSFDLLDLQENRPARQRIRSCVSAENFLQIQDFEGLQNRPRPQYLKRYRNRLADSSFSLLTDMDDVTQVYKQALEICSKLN
The note with it: at 1 µM.

The target in assay [7] is T3, NUAK family SNF1-like kinase 1 (Homo sapiens). Particulars: at 10 µM.
The target in assay [8] is Platelet-derived growth factor receptor alpha (Homo sapiens) (UniProt P16234). Particulars: at 10 µM.
Assay [9] deals with T4, 3-phosphoinositide-dependent protein kinase 1 (Homo sapiens) (UniProt O15530).
T4 sequence (whole entry): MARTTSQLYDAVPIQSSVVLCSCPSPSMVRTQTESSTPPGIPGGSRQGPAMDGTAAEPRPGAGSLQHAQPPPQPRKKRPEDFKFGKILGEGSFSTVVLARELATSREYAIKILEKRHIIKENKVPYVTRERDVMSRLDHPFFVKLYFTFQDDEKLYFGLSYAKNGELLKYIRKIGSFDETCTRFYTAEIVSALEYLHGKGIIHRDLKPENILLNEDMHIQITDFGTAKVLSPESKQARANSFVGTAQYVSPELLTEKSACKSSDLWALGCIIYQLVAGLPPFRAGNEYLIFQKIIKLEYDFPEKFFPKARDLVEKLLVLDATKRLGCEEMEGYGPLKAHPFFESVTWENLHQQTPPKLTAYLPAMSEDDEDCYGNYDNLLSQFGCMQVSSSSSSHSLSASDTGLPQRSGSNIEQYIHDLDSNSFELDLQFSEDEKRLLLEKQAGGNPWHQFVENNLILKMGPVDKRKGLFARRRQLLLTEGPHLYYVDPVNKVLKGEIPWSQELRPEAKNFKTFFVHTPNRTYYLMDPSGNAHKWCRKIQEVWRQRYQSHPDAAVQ
The note with it: at 1 µM.

Assay [10] has as its target T4, 3-phosphoinositide-dependent protein kinase 1 (Homo sapiens). The note with it: at 10 µM.
Assay [11] deals with T1, Activin receptor type-1B (Homo sapiens). Particulars: at 1 µM.
For assay [12], the target named is T5, AMP-activated protein kinase, AMPK (Homo sapiens) (UniProt P54646+O43741+P54619+Q9UGJ0+Q9Y478+Q13131+Q9UGI9). Particulars: at 1 µM.
The target in assay [13] is T5, AMP-activated protein kinase, AMPK (Homo sapiens). Particulars: at 10 µM.
The target of assay [14] is cAMP-dependent protein kinase catalytic subunit alpha (Homo sapiens) (UniProt P17612). The note with it: at 1 µM.
For assay [15] the target is unchanged. Particulars: at 10 µM.
Assay [16] has as its target RAC-gamma serine/threonine-protein kinase (Homo sapiens) (UniProt Q9Y243). Particulars: at 1 µM.
Assay [17] concerns the target T6, Mitogen-activated protein kinase kinase kinase 5 (Homo sapiens) (UniProt Q99683).
T6 sequence (whole entry): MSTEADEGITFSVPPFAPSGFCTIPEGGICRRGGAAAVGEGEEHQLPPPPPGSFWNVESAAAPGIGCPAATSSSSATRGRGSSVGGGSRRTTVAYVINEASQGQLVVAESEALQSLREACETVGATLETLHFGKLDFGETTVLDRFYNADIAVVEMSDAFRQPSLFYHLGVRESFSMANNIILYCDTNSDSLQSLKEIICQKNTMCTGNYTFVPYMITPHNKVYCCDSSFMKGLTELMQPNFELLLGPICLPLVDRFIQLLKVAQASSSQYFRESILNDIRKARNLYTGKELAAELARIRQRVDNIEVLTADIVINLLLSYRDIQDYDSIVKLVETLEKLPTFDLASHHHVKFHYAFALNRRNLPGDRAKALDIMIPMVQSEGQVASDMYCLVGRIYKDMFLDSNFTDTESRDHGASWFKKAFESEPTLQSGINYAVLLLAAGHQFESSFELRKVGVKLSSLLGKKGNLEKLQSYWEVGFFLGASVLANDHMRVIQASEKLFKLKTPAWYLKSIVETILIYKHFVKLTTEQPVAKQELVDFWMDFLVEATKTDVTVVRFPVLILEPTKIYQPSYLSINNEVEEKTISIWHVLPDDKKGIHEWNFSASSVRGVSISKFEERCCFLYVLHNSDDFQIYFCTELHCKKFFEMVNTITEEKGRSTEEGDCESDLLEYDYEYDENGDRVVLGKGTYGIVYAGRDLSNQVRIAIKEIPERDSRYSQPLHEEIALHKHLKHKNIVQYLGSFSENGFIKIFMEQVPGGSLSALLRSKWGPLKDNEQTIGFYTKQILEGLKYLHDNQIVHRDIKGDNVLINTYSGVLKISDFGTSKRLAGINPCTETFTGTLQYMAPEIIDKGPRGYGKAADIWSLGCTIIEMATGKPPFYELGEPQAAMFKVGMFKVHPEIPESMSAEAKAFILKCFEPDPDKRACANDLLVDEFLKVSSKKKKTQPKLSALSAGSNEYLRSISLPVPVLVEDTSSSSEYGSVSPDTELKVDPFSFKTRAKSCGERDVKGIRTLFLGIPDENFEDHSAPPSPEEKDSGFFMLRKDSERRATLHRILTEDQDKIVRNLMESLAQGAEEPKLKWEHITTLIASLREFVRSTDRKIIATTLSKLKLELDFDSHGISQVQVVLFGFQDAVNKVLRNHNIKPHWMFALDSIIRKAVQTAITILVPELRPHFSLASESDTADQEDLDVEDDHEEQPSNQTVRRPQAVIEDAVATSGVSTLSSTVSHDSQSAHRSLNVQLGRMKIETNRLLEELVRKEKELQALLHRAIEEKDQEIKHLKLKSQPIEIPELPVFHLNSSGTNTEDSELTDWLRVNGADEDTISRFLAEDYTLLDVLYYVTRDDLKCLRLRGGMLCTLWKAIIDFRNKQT
The note with it: at 1 µM.

The target in assay [18] is Platelet-derived growth factor receptor alpha (Homo sapiens) (UniProt P16234). The note with it: at 1 µM.
Assay [19] concerns the target Platelet-derived growth factor receptor beta (Homo sapiens) (UniProt P09619). The note with it: at 1 µM.
For assay [20] the target is unchanged. Particulars: at 10 µM.

Sequence of Platelet-derived growth factor receptor alpha (Homo sapiens) (P16234 whole entry): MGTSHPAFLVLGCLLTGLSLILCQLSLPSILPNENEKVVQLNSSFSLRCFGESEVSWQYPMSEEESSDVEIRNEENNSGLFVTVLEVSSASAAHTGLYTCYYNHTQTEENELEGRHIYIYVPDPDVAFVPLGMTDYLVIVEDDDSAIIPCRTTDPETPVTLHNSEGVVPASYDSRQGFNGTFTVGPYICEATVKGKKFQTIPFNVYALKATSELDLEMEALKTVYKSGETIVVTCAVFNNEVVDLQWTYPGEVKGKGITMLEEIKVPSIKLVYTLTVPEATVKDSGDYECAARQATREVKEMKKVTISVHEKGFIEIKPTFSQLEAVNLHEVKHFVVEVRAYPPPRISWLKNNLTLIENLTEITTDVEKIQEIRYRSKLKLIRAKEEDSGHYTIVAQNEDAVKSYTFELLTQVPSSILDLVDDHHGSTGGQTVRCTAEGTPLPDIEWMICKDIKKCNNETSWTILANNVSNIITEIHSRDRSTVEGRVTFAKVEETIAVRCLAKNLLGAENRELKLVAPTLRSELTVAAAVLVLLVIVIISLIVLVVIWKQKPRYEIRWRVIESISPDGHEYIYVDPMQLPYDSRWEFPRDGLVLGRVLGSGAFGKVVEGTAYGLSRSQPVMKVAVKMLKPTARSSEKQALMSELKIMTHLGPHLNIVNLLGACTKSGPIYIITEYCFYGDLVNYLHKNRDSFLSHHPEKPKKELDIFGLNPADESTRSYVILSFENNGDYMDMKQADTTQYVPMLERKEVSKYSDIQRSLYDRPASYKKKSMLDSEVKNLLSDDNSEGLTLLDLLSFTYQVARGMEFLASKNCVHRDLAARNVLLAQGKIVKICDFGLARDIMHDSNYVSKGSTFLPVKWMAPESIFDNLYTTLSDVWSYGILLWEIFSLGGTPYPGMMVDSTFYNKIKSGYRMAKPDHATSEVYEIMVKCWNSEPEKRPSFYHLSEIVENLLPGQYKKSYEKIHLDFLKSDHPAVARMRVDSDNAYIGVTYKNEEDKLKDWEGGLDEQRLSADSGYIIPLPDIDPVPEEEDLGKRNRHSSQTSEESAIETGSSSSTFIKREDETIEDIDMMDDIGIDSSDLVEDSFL
Sequence of RAC-alpha serine/threonine-protein kinase (Homo sapiens) (P31749 whole entry): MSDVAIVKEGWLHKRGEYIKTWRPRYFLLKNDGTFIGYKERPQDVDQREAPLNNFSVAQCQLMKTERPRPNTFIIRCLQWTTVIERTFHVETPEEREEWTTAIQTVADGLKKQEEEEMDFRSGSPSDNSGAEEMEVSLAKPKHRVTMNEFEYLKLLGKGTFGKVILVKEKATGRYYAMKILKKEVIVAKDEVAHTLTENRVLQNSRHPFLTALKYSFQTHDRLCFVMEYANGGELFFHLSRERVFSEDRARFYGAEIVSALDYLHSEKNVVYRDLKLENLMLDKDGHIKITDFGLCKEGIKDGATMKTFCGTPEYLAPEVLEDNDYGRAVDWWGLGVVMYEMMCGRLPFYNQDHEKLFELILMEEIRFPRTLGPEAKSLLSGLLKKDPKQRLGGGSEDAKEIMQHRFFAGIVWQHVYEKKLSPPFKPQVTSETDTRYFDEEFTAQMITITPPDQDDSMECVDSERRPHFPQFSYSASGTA
T2 sequence (P54619 whole entry): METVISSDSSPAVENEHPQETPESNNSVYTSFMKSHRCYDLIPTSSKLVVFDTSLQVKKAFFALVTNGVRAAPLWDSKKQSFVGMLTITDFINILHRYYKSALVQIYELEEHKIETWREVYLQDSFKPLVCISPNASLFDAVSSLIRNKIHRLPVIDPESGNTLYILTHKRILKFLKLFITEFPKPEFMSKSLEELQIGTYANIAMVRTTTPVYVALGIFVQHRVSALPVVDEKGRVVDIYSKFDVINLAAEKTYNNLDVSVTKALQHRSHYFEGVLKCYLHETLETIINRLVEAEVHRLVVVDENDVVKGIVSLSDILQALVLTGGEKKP
T2 sequence (Q13131 whole entry partner): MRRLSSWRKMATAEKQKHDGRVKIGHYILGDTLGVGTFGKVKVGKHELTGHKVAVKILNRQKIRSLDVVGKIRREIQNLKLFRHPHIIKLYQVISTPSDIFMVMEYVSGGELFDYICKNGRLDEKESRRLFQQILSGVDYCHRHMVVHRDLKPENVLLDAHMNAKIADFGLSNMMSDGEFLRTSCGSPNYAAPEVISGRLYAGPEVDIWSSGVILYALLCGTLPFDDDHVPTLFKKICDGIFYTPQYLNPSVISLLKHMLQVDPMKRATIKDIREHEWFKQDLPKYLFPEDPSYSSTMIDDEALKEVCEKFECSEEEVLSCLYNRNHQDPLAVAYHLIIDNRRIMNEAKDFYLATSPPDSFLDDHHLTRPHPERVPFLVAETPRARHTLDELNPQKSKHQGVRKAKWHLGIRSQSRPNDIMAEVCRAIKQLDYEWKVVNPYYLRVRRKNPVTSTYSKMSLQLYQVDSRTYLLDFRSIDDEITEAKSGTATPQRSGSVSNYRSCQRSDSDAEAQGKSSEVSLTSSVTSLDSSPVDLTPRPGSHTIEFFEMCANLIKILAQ
T2 sequence (Q9Y478 2-270 partner limits assumed): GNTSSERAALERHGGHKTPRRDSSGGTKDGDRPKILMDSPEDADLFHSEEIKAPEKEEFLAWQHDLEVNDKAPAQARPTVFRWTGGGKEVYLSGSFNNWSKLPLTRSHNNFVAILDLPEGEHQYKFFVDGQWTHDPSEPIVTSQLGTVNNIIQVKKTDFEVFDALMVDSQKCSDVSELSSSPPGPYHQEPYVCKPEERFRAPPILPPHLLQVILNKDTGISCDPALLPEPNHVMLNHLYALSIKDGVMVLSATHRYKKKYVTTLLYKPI
Sequence of Platelet-derived growth factor receptor beta (Homo sapiens) (P09619 whole entry): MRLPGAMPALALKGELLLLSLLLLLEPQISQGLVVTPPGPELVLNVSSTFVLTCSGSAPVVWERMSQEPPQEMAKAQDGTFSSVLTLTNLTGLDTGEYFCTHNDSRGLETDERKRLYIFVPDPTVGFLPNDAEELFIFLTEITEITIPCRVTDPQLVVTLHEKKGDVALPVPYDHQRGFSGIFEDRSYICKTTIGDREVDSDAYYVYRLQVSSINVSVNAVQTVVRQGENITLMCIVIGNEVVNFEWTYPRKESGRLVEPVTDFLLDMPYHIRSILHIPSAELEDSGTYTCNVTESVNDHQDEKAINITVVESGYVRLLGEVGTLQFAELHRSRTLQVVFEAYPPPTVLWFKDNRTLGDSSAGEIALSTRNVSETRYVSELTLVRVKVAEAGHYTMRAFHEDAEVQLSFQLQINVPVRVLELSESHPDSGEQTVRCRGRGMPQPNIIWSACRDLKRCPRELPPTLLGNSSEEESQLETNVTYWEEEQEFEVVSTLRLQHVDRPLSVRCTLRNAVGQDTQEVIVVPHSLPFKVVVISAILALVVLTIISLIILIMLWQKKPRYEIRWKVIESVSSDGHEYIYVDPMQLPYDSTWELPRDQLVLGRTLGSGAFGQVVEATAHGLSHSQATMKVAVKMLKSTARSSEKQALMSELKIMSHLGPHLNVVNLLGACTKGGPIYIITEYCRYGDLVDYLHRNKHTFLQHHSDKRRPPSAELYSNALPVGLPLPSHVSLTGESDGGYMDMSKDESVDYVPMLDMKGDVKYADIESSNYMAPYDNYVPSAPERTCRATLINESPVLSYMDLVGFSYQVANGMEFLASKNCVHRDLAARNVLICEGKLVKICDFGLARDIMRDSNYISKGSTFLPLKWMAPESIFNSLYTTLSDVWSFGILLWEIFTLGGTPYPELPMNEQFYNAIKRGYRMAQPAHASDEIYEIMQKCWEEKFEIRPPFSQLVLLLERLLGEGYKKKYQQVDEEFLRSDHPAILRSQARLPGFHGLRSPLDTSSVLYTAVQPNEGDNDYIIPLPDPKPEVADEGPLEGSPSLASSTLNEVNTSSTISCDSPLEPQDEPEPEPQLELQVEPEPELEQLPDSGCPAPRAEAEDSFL
Sequence of RAC-gamma serine/threonine-protein kinase (Homo sapiens) (Q9Y243 whole entry): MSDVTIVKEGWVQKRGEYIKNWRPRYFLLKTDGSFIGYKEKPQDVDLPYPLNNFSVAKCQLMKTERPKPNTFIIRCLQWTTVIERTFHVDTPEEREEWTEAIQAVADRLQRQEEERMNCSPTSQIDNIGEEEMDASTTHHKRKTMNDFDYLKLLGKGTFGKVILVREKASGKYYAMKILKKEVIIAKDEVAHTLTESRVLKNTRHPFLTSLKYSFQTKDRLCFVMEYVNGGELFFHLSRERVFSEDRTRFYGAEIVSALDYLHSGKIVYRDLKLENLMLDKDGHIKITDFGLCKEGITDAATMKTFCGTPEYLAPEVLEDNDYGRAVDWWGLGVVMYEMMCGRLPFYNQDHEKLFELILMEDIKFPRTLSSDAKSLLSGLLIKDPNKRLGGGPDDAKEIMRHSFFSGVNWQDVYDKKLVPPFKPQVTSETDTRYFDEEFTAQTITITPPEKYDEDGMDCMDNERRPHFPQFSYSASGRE

Regarding `Nc1ncnc2[nH]nc(Nc3ccc(F)cc3)c12`, the residual activity in [1] came to 111%; in assay [2], 109%.
For `O=C1NC(=O)/C(=C/c2ccc3c(c2)OC(F)(F)O3)S1`, the values for the residual activity in [1] and in assay [2] were 102% and 111%, respectively.
Take `COc1ccc2c(c1)/C(=C/c1cnc[nH]1)C(=O)N2`: the residual activity in assay [3] was 82%; in [4], 47%; in [5], 8%; in assay [6], 17%; in [7] it was 8%; in assay [8], 82%. Besides, the residual activity in assay [9] worked out at 76%; in assay [10], 20%.
Consider `Cn1cnc2cc3c(Nc4cccc(Br)c4)ncnc3cc21`, for which the figures for the residual activity in assay [1] and in assay [2] were 95% and 109%, respectively.
Regarding `COc1ccc2c(c[n+](C)c3c4cc5c(cc4ccc23)OCO5)c1OC`, the residual activity turned out to be 132% in assay [11]; 94% in [3]; 96% in assay [4]; 66% in assay [5]; 89% in assay [12]; 60% in [13]. The residual activity in assay [14] was determined as 98%; in assay [15], 73%; in assay [1] it was 98%; in [2], 110%; in assay [16], 82%.
Consider `c1ccc(-c2cnc(Nc3ccc(OCCN4CCCC4)cc3)s2)cc1`, for which the residual activity was 102% in assay [1] and 115% in [2].
`Ic1cccc(CSc2nnc(-c3ccncc3)o2)c1`: the residual activity in assay [1] came out at 116%.
On to `NC(=O)Nc1sc(-c2ccc(F)cc2)cc1C(N)=O`, for which the residual activity in assay [1] came to 114%; in assay [2], 109%.
Take `O=[N+]([O-])/C=C/c1ccc2c(c1)OCO2`: the residual activity was determined as 133% in assay [11]; 93% in assay [3]; 89% in [4]; 80% in assay [5]; 101% in assay [12]; 78% in assay [13]. For the same compound, the residual activity in assay [6] is 107%; in assay [7] it was 87%; in assay [17] it was 109%; in assay [18] it was 114%; in assay [8], 105%; in [19], 94%. Further, the residual activity in [20] came out at 97%; in assay [9], 106%; in assay [10] it was 96%; in assay [14], 124%; in assay [1], 100%; in assay [2], 110%. The residual activity in assay [16] turned out to be 125%.
In the case of `c1ccc(-c2n[nH]cc2-c2ccnc3ccccc23)nc1`, the residual activity in assay [1] turned out to be 96%.
Regarding `COc1ccc(CNc2nc(N(CCO)CCO)nc3c2ncn3C(C)C)cc1`, the residual activity was 118% in [1] and 111% in assay [2].
